HTT cytoprotect: qHTS Multiplex Assay to Identify Dual Action Probes in a Cell Model of Huntington: Cytoprotection (ATP); PC12 HTT-Q103 induced, cytoprotection, ATP luminescence, 40 h; Potency, µM (series often up to 56.4 µM), inactives show cytoprotection (ATP increase), hits mostly activators; actives 0.14% (n = 230,000); also: potency is read from the fitted curve at half-maximal effect; % of control where 0% means no effect; nearly all actives have a fitted effect of over 45% in size
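Stable PC12 Q103-GFP cells in serum-supplemented, phenol red-free DMEM; induction by tebufenozide at 100 nM final; compound dose series; cell viability quantified luminescently from ATP.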
JMJD2E inh: qHTS Assay for Inhibitors of Human Jumonji Domain Containing 2E (JMJD2E). Lysine-specific demethylase 4E (Homo sapiens), B2RXH2. JMJD2E catalytic domain, FDH-coupled NADH fluorescence (FDH is formaldehyde dehydrogenase). Potency, µM (series often up to 57.1 µM), without a hit: at the highest dose activity change, negative = inhibition, actives largely listed as inhibitors. actives 1.6% (n = 230,000); active = well fitted inhibition curve with a large enough effect, not every such curve was filed as active; inconclusive = small, poorly fitted or top-dose-only effect, or another doubt; inactive = no such curve, though single readings can be large or run the other way;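 also: potency is read from the fitted curve at half-maximal effect; 0% = wells with enzyme and -100% = buffer wells without enzyme; nearly all actives have a fitted effect of over 50% in size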
Target sequence (B2RXH2 1-337 limits assumed): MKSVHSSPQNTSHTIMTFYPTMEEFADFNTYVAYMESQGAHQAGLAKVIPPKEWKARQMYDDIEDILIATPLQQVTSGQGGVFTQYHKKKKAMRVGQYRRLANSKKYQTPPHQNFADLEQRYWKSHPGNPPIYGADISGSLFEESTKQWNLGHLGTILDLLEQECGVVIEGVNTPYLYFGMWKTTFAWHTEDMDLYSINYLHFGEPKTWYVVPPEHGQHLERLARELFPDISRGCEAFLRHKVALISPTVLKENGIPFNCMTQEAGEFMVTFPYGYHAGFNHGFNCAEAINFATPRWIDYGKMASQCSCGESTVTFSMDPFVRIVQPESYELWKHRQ
HttQ103 aggreg: qHTS Multiplex Assay to Identify Dual Action Probes in a Cell Model of Huntington: Aggregate Formation (GFP); PC12 HttQ103-GFP aggregates, Acumen cytometry, 40 h; Potency, µM (highest dose often 46.1 µM), for inactives: at the highest dose activity change, negative = inhibition, most hits filed as inhibitors; AID 1688, 2009; actives 1.1% (n = 220,000); also: potency is read from the fitted curve at half-maximal effect; % is scaled to controls: 0 for no effect and ±100 for the full control effect; nearly all actives have a fitted effect of over 60% in size
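Read-out: GFP aggregate count by laser scanning cytometer (488 nm excitation, 500-530 nm emission, 1–25 µm objects >6 SD above background). Cells: PC12, inducible HTTex1-Q103-GFP, 100 nM tebufenozide; compounds titrated.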
GoLoco inh red: qHTS Assay for Inhibitors of RGS12 GoLoco Motif Activity (Red Fluorophore). Guanine nucleotide-binding protein G(i) subunit alpha-1 (Homo sapiens), P63096. Gai1:RGS12 GoLoco peptide FP, rhodamine, 10 min. Potency, µM (doses to about 61.6 µM), for the others: top-dose activity, negative = inhibition, hits mostly inhibitors. actives 0.44% (n = 230,000); active = well fitted inhibition curve with a large enough effect, not every such curve was filed as active; inactive = no such curve, though single readings can be large or run the other way; also: potency is read from the fitted curve at half-maximal effect; % is scaled to controls: 0 for no effect and ±100 for the full control effect; nearly all actives have a fitted effect of over 30% in size
Target sequence (P63096 whole entry, looked up): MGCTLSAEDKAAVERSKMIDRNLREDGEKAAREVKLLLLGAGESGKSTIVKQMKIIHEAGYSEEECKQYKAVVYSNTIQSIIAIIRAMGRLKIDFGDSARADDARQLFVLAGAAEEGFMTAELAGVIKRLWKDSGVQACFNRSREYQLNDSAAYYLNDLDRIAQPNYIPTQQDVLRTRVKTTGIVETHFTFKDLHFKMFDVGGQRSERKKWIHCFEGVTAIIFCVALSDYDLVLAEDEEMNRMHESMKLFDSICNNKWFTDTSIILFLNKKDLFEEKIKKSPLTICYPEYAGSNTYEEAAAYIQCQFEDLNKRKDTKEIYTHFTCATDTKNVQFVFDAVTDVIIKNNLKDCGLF
VDR inhibitor: Inhibitors of the vitamin D receptor (VDR): qHTS; VDR-SRC2-3 peptide fluorescence polarization, 2 h; Potency, µM, without a hit: max response, negative = inhibition, usual class: inhibitors; actives 0.93% (n = 400,000); also: potency is read from the fitted curve at half-maximal effect; % is scaled to controls: 0 for no effect and ±100 for the full control effect
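Compounds are added to VDR with labelled SRC2-3 coactivator peptide and held 2 h at room temperature. Inhibition of the VDR–peptide interaction is then read as a change in fluorescence polarization.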
FBPA coupling cs: qHTS Assay for Inhibitors of Fructose-1,6-bisphosphate Aldolase from Giardia Lamblia: Coupling assay counterscreen; actives 0.67% (n = 290,000); activity change, negative = inhibition, % at 58.2 µM, hits read low; coupling enzyme system counterscreen, AmpLite Red fluorescence; in the data active = activity change below about -30%; also: % is scaled to controls: 0 for no effect and ±100 for the full control effect
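Fluorescence at 525 nm excitation and 598 nm emission measured inhibition of the coupled detection system without aldolase. Compounds (at 57.5 uM final) were preincubated 10 min at room temperature with coupling enzyme reagent before a 20 min substrate/AmpLite Red step.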
An asterisk follows results filed as active; ! = repeats disagree; [ ] = remark or other dose. Only some compounds are listed: those with a hit (about 2.3% of all), similar ones and a draw of the others. Unless noted, calls follow the shape of the dose curve; as a rule, active = well fitted curve in the direction sought with a large enough effect; inconclusive = small, poorly fitted or top-dose-only effect, or another doubt; inactive = no such curve, though single readings can be large; an effect the other way counts as inactive or inconclusive.

Screening COc1cc(C)ccc1OCCSc1nnc(-c2ccc(C)cc2)o1 returned VDR inhibitor -6%.
CN(C)S(=O)(=O)c1cccc(NC(=O)c2cncc(Br)c2)c1 was read as HTT cytoprotect -11%[10 µM], JMJD2E inh 3%, HttQ103 aggreg inconclusive, GoLoco inh red -13%, VDR inhibitor -15% and FBPA coupling cs -15.
`CC(C)(C)C(=O)C(Cl)C(=O)Nc1ccccc1` (stereo unspecified) gave HTT cytoprotect -20%[10 µM], JMJD2E inh 5%, HttQ103 aggreg -17%[9.22 µM], GoLoco inh red -3%, VDR inhibitor 20µM* and FBPA coupling cs 6.
Screening O=C(O)C1=CC(=C(c2ccc(O)c(C(=O)O)c2)c2ccc(O)c(C(=O)O)c2)C=CC1=O returned HTT cytoprotect -8%[1.9 µM], JMJD2E inh inconclusive, GoLoco inh red 2.8µM*, VDR inhibitor 8.9µM* and FBPA coupling cs 4.
COc1cc(/C=C2/C(=N)N3N=C(C)SC3=NC2=O)ccc1OS(=O)(=O)c1ccc(C)cc1 was read as VDR inhibitor -10% and FBPA coupling cs 8.
O=C1C=CC(=Nc2ccc3c(c2)Cc2cc(F)ccc2-3)O1 was read as VDR inhibitor 56µM*.
Screening Cc1cc2c(cc1NC(=O)c1ccc(C(C)(C)C)cc1)n(C)c(=O)c(=O)n2C returned VDR inhibitor 10%.
Cn1c(=O)c2c(nc(NCc3ccco3)n2C/C=C/c2ccccc2)n(C)c1=O was read as HTT cytoprotect inconclusive, JMJD2E inh 3%, HttQ103 aggreg 10µM*, GoLoco inh red 2%, VDR inhibitor -22% and FBPA coupling cs 1.
Cc1ccc(NC(=O)c2c(NC(=O)c3ccc(F)cc3)sc3c2CCCC3)cc1C was read as VDR inhibitor 79µM*.
Screening C=CCN1CCc2c(cc(O)c(O)c2Br)[C@@H](c2ccccc2)C1 returned HTT cytoprotect -41%, JMJD2E inh 14µM*, GoLoco inh red 7% and VDR inhibitor -1%.
COCCNc1cc(-c2ccccc2C(F)(F)F)ncn1 was read as HTT cytoprotect -9%, JMJD2E inh inconclusive, GoLoco inh red 6%, VDR inhibitor inconclusive and FBPA coupling cs 0.
Screening CSc1ccc2c(c1)C(N1CCN(C)CC1)Cc1ccccc1S2 (stereo unspecified) returned HTT cytoprotect -39%, JMJD2E inh 3%, HttQ103 aggreg inconclusive, GoLoco inh red 11%, VDR inhibitor 50µM*! and FBPA coupling cs 4.
Screening CCN(CC)c1ccc(CNS(=O)(=O)c2cc3c(cc2C)NC(=O)CO3)cc1 returned VDR inhibitor 14%.
CCOC(=O)[C@H]1[C@H]2COc3ccc(Cl)cc3[C@@H]2N2C(=O)CN(Cc3ccc(Cl)cc3)C(=O)[C@@]12C was read as VDR inhibitor -21%.
Screening COc1ccc(NS(=O)(=O)c2ccc(I)cc2)cc1N1CCN(C)CC1 returned HTT cytoprotect inconclusive, JMJD2E inh inconclusive, GoLoco inh red -4%, VDR inhibitor 8% and FBPA coupling cs 3.
CCOC(=O)c1ccccc1NC(=O)CN(c1ccccc1)S(=O)(=O)c1ccc(OCC)cc1 was read as VDR inhibitor -11%.
CCOc1cccc(CNc2ccc(O)cc2)c1OCc1ccc(Cl)cc1Cl was read as HTT cytoprotect 14%, JMJD2E inh inconclusive, HttQ103 aggreg inconclusive, GoLoco inh red -3%, VDR inhibitor 50µM* and FBPA coupling cs -50*.
`C=C[C@@H](C)[C@](C)(O)c1ccccc1` gave HTT cytoprotect inconclusive, JMJD2E inh 15%, GoLoco inh red 2%, VDR inhibitor 0% and FBPA coupling cs 2.
Screening CCCCCCCC1CC(/C(C)=N/NC(N)=O)OC1=O (stereo unspecified) returned JMJD2E inh 6%, HttQ103 aggreg 0%, GoLoco inh red -6%, VDR inhibitor 45µM* and FBPA coupling cs 5.
Screening N#CCC(=O)N/N=C/c1c(-c2ccccc2)n(-c2ccccc2)c2ccccc12 returned VDR inhibitor -1% and FBPA coupling cs 3.
`CCc1cc(N2CCOCC2)cc2c1[nH]c1ccccc12` gave HTT cytoprotect -7%, JMJD2E inh inconclusive, HttQ103 aggreg -4%, GoLoco inh red -3%, VDR inhibitor -13% and FBPA coupling cs -43*.
`Nc1cccc(-n2nnnc2CN2CCOCC2)c1` gave HTT cytoprotect 2%[10 µM], JMJD2E inh -5%, HttQ103 aggreg -6%, GoLoco inh red 11%, VDR inhibitor 45µM* and FBPA coupling cs -31*.
`N=C1C=CC=C2C1=NC1(CCCCC1)N2O` gave HTT cytoprotect 2%, JMJD2E inh inconclusive, HttQ103 aggreg 18%, GoLoco inh red -6%, VDR inhibitor -14% and FBPA coupling cs -48*.
For Cc1ccc(NC(=O)c2ccc(N3CCCC3=O)cc2)cc1S(=O)(=O)N1CCCCC1 the results were VDR inhibitor -3%.
For Cc1ccc(C)c(NC(=O)Nc2cc3c(cc2N2CCCCC2)n(C)c(=O)n3C)c1 the results were VDR inhibitor -6%.
`Cc1c(Cl)cccc1NC(=S)NNc1ncc(C(F)(F)F)cc1Cl` gave HTT cytoprotect -64%, JMJD2E inh 3%, HttQ103 aggreg 13µM*, GoLoco inh red 13%, VDR inhibitor -26% and FBPA coupling cs 1.
